Assay results as given in the supplement of paper PMC10849652.
Of roughly 7,900 targets only a part is listed; those with a hit were picked by preference. About 0.6% of all pairs of compound and target were hits.

Compound: C1COCCN1CCN2C3=CC=CC=C3N=C2NC(=O)C4=CC(=CC=C4)[N+](=O)[O-] [IRAK-1-4 Inhibitor I]
Assay: log2 fold change, soluble protein after heating vs DMSO (PISA); higher = thermal stabilisation; K562 cells, 10 uM, 30 min; active = over 0.2 and 3.5 SD of the protein, either way, in both replicates (recomputed)
In short: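 K562 cells (2×10^6 cells/mL) were treated with 10 μM compound for 30 min, and aliquots were heated for 3 min over 48°C-58°C. Pooled aliquots were extracted in PBS with 0.5% NP-40 at 4°C, and the supernatant after 21,000xg for 90 min was measured by TMTpro 16plex LC-MS/MS with channel sums equalised. Reported thermal stability, relative to control samples and from duplicates, is a log2 fold change.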

UniProt Q5SSJ5, sequence (Q5SSJ5 whole entry, looked up): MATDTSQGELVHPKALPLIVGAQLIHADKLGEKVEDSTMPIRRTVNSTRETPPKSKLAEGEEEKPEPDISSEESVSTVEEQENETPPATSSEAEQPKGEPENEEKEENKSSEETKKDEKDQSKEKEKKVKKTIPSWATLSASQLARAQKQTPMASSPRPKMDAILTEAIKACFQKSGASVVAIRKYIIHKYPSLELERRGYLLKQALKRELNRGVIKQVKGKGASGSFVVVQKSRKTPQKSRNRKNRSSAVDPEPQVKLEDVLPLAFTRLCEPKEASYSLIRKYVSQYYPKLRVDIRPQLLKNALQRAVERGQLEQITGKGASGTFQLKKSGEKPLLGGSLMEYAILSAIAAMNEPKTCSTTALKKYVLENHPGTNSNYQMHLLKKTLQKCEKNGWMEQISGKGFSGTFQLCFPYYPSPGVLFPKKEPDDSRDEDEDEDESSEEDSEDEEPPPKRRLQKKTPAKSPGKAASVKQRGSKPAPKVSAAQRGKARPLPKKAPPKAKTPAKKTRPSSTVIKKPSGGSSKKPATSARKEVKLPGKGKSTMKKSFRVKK
UniProt P52657, sequence (P52657 whole entry, looked up): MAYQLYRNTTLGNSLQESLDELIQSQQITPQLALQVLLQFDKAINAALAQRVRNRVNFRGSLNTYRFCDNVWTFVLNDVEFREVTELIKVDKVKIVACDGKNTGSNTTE
UniProt Q9P2D3, sequence (Q9P2D3 whole entry, looked up): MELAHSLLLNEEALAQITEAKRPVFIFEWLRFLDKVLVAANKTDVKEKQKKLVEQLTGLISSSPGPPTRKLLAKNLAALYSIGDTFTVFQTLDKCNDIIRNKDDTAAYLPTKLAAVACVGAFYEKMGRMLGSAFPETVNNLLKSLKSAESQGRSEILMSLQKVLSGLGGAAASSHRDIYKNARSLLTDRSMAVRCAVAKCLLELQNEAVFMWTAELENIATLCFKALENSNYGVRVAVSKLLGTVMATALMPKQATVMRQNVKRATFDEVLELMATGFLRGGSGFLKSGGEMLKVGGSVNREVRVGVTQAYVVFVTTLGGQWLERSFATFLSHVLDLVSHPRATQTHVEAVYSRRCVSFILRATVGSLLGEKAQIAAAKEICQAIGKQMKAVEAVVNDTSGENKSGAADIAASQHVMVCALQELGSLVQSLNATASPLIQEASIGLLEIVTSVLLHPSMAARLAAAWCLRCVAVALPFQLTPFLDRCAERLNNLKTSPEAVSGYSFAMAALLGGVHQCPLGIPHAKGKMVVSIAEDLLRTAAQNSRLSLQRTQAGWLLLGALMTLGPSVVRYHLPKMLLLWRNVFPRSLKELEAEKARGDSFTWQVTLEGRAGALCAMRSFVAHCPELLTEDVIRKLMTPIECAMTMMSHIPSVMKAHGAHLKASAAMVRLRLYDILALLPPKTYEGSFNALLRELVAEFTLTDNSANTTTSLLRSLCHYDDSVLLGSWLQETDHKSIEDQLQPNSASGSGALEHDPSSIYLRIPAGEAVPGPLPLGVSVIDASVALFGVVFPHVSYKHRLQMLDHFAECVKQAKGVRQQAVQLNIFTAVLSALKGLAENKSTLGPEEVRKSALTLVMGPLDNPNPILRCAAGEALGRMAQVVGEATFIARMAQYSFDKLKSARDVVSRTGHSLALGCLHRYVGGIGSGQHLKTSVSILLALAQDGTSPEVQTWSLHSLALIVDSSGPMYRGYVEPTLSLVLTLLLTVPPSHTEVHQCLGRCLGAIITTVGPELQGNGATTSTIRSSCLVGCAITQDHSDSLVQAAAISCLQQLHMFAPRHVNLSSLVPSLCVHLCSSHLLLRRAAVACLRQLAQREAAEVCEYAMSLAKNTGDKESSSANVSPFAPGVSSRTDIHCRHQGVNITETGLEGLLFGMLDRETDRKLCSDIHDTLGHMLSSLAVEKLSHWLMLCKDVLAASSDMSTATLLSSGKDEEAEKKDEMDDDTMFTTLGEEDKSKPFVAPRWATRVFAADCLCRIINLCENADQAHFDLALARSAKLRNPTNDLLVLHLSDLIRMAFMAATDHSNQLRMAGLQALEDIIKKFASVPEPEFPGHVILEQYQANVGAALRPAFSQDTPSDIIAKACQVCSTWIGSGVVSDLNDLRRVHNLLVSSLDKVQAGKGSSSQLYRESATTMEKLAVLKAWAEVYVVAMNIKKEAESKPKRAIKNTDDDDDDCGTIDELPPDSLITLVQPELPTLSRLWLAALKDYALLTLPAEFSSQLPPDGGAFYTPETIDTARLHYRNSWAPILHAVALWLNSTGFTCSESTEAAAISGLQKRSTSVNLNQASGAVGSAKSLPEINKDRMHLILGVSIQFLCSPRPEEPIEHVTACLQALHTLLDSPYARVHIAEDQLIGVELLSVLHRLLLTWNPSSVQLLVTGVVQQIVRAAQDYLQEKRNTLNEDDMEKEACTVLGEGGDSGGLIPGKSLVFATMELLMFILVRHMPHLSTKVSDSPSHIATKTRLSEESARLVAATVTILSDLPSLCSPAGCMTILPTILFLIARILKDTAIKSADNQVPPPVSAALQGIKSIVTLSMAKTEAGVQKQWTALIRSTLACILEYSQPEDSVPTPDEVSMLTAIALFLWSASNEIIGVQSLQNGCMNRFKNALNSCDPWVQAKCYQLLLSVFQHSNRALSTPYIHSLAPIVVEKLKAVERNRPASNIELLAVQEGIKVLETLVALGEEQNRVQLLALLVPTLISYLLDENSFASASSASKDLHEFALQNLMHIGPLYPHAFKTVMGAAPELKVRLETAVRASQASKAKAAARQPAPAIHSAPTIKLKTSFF
UniProt Q96I24, sequence (Q96I24 whole entry, looked up): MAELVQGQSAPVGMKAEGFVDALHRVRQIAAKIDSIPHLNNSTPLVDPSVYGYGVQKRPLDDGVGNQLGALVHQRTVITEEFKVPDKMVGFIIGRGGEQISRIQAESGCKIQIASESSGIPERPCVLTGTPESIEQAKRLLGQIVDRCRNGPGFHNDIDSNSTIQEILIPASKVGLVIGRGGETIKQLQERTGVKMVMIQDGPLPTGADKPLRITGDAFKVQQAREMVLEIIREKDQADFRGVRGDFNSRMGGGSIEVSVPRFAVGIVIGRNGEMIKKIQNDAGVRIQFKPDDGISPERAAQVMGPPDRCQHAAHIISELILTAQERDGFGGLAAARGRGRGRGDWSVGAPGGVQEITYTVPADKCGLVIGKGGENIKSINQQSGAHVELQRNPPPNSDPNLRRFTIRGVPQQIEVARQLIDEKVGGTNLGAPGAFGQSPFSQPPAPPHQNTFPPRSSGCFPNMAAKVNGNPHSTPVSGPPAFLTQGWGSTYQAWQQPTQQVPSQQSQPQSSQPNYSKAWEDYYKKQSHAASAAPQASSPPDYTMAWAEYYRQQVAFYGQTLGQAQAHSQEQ
UniProt O15228, sequence (O15228 whole entry, looked up): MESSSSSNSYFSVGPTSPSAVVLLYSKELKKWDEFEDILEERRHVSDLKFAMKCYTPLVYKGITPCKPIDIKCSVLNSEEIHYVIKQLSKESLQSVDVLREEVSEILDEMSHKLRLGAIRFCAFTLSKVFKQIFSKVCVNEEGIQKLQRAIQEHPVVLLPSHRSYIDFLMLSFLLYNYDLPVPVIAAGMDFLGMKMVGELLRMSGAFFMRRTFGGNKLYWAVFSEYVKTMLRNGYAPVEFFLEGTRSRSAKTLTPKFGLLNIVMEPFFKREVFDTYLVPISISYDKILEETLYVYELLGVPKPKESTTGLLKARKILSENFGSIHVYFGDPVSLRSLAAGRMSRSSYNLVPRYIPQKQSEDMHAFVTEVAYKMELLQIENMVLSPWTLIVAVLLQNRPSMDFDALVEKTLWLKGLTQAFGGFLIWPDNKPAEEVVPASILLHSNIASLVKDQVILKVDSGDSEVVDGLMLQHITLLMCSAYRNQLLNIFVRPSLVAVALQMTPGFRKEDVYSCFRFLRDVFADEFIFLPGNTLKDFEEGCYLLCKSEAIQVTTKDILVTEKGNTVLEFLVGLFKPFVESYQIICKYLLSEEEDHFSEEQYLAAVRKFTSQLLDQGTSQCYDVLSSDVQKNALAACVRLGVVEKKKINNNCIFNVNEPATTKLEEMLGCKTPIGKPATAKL
UniProt P30519, sequence (P30519 whole entry, looked up): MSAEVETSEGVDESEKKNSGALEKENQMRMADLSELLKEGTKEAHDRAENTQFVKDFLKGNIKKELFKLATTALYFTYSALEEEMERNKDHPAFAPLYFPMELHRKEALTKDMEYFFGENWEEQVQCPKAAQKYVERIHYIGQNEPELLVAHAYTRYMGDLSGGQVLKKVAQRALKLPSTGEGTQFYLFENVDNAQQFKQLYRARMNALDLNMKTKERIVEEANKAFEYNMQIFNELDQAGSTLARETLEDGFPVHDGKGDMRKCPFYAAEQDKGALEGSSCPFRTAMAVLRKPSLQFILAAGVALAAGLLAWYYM
UniProt P46976, sequence (P46976 whole entry, looked up): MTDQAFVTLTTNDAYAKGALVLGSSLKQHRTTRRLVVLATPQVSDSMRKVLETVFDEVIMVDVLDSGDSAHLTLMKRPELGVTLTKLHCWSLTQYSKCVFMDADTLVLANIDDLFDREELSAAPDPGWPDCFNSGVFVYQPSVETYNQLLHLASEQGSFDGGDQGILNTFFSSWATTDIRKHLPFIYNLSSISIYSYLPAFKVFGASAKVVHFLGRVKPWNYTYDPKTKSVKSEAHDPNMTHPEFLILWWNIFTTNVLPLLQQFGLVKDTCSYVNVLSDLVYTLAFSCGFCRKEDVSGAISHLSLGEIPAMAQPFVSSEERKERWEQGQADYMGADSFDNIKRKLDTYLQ
UniProt P02008, sequence (P02008 whole entry, looked up): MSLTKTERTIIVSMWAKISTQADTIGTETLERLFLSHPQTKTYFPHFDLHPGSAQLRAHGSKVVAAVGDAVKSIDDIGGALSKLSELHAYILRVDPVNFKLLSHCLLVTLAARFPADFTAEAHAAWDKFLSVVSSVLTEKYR
UniProt P69905, sequence (P69905 whole entry, looked up): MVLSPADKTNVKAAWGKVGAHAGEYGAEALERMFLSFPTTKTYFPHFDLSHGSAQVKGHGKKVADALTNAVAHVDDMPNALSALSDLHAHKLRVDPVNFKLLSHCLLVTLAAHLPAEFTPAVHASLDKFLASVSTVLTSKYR

log2 fold change, inactive:
HADHB (UniProt P55084) -0.025, GDPD1 (UniProt Q8N9F7) 0.02, HBZ (UniProt P02008) 0.025, FNTA (UniProt P49354) 0.052, FUBP3 (UniProt Q96I24) -0.002, FAM91A1 (UniProt Q658Y4) 0.092, GTF3C4 (UniProt Q9UKN8) -0.002, HSPA8 (UniProt E9PK54) -0.051, GNPAT (UniProt O15228) 0.026, GTF2A2 (UniProt P52657) 0.013, HBA1 (UniProt P69905) 0.002, GDI1 (UniProt P31150) 0.034, HMOX2 (UniProt P30519) -0.061, HMGN2 (UniProt P05204) -0.034, GYG1 (UniProt P46976) -0.055, FKBP3 (UniProt Q00688) 0.01, HEATR5B (UniProt Q9P2D3) -0.002, FKBP4 (UniProt Q02790) 0, H2AFX (UniProt P16104) -0.049, GUSB (UniProt P08236) 0.037, HDAC6 (UniProt Q9UBN7) -0.086, FBXO42 (UniProt Q6P3S6) -0.103, HP1BP3 (UniProt Q5SSJ5) -0.097, GEMIN5 (UniProt Q8TEQ6) -0.037
